Measured values published in the antibiotic and cytotoxicity screens of Wong et al. (2023).
The whole screen tested about 39,000 compounds, of which about 3,300 (8.5%) were called active. This excerpt belongs to a sample that is enriched for actives.

System: HepG2
Assay: cytotoxicity call (relative viability < 0.9)
Settings: 10 µM

SMILES | cytotoxicity call
CCCC(=O)Nc1ccc2c(c1)OC[C@@H](C)N(Cc1ccc(-c3ccccn3)cc1)C[C@@H](C)[C@H](OC)CN(C)C2=O | inactive
C[C@H]1CN([C@@H](C)CO)C(=O)Cc2cc(NC(=O)Cc3cn(C)c4ccccc34)ccc2O[C@@H]1CN(C)Cc1ccc(C(F)(F)F)cc1 | active
Cc1cccc(NC(=O)Nc2ccc3c(c2)C(=O)N(C)[C@H]2CC[C@H](CC(=O)NCc4ccccc4Cl)O[C@H]2CO3)c1 | inactive
C[C@H](CO)N1C[C@H](C)[C@@H](CN(C)C(=O)Nc2ccc3c(c2)OCO3)OCCCC[C@H](C)Oc2ccc(NS(=O)(=O)c3ccc(Cl)cc3)cc2C1=O | inactive
Cc1ccc(S[C@]2(C(=O)NCCCN(C)C)CC(=O)N(Cc3ccccc3Cl)[C@@H]2c2ccc(CO)cc2I)cc1 | inactive
C[C@@H]1CN([C@@H](C)CO)C(=O)c2cc(NC(=O)Nc3cccc4ccccc34)ccc2O[C@H]1CN(C)Cc1ccc(Oc2ccccc2)cc1 | inactive
O=C(C[C@@H]1C=C[C@@H](NS(=O)(=O)c2ccccc2)[C@@H](CO)O1)NCc1ccncn1 | inactive
C[C@@H]1CN([C@@H](C)CO)C(=O)c2cc(NC(=O)Cc3ccccc3)ccc2O[C@@H](C)CCCCO[C@H]1CN(C)Cc1ccncc1 | inactive
C[C@@H]1CN([C@H](C)CO)C(=O)Cc2cc(NC(=O)Cc3cn(C)c4ccccc34)ccc2O[C@@H]1CN(C)Cc1ccc(C(F)(F)F)cc1 | active
COC(=O)C1(C)CCCC2(C)c3ccc(C(C)C)cc3C(=O)CC12 (stereo not drawn) | inactive
C[C@@H]1CCCCO[C@@H](CN(C)C(=O)Nc2ccccc2)[C@@H](C)CN([C@@H](C)CO)C(=O)c2cc(NC(=O)c3ccccc3)ccc2O1 | inactive
COCCOC(=O)N1C(=O)[C@@]2(c3ccccc31)[C@H](C(=O)N1CCCCCCC1)[C@H]1C(=O)O[C@H](c3ccccc3)[C@H](c3ccccc3)N1[C@@H]2c1ccccc1OCCO | inactive
C[C@H](CO)N1C[C@H](C)[C@@H](CN(C)Cc2ccc(C(=O)O)cc2)Oc2ccc(NS(=O)(=O)c3cn(C)cn3)cc2CC1=O | inactive
C[C@@H]1CCCCO[C@H](CN(C)Cc2ccccc2)[C@H](C)CN([C@@H](C)CO)C(=O)c2cc(NC(=O)NC3CCCCC3)ccc2O1 | active
CO[C@H]1CN(C)C(=O)c2cc(NC(=O)c3ccccc3)ccc2OC[C@@H](C)N(C(=O)CN(C)C)C[C@H]1C | inactive
C[C@H](CO)N1C[C@H](C)[C@H](CN(C)Cc2ccc(Cl)c(Cl)c2)Oc2ccc(NC(=O)Nc3ccc4c(c3)OCO4)cc2C1=O | inactive
O=C(C[C@@H]1C[C@H]2c3cc(NS(=O)(=O)c4ccc(F)cc4)ccc3O[C@H]2[C@@H](CO)O1)NCc1ccc(Oc2ccccc2)cc1 | active
CC(=O)N[C@H](Cc1ccc2ccccc2c1)C(=O)N[C@H](Cc1ccc(Cl)cc1)C(=O)N[C@H](Cc1cccnc1)C(=O)N[C@@H](CO)C(=O)N[C@@H](Cc1ccc(NC(=O)[C@@H]2CC(=O)NC(=O)N2)cc1)C(=O)N[C@H](Cc1ccc(NC(N)=O)cc1)C(=O)N[C@@H](CC(C)C)C(=O)N[C@@H](CCCCNC(C)C)C(=O)N1CCC[C@H]1C(=O)N[C@H](C)C(N)=O | inactive
C[C@H]1CCCCO[C@H](CN(C)C(=O)C2CCCCC2)[C@@H](C)CN([C@@H](C)CO)C(=O)c2cc(NC(=O)Nc3ccccc3)ccc2O1 | inactive
COc1ccc(S(=O)(=O)Nc2ccc3c(c2)C(=O)N([C@H](C)CO)C[C@@H](C)[C@@H](CN(C)C(=O)Nc2cccc4ccccc24)O3)cc1 | inactive
COc1ccc(CN(C)C[C@@H]2Oc3c(NC(=O)Nc4cccc5ccccc45)cccc3C(=O)N([C@H](C)CO)C[C@@H]2C)cc1 | inactive
Cc1ccc(S(=O)(=O)Nc2cccc3c2O[C@@H](CN(C)Cc2ccc(C(F)(F)F)cc2)[C@@H](C)CN([C@H](C)CO)C3=O)cc1 | inactive
C[C@@H]1CN([C@@H](C)CO)S(=O)(=O)c2ccc(C#Cc3ccncc3)cc2O[C@H]1CN(C)S(=O)(=O)c1ccc(F)cc1 | active

SMILES | cytotoxicity call
C[C@@H]1CN([C@@H](C)CO)C(=O)c2cccc(NC(=O)Nc3ccc(C(F)(F)F)cc3)c2O[C@H]1CN(C)C(=O)Nc1ccc(C(F)(F)F)cc1 | inactive
CO[C@H]1CN(C)C(=O)c2cc(NC(=O)C3CC3)ccc2OC[C@@H](C)N(C(=O)C2CCOCC2)C[C@H]1C | inactive
COc1ccc(S(=O)(=O)N(C)C[C@H]2Oc3ccc(NC(=O)Cc4ccccc4)cc3C(=O)N([C@@H](C)CO)C[C@@H]2C)cc1 | inactive
C=CC[C@@H](CC(=O)N[C@@H](CO)Cc1ccccc1)C(=O)NCCOC(=O)[C@H](CC=C)CC(=O)OC(C)(C)C | inactive
COc1ccc(S(=O)(=O)Nc2cccc3c2O[C@@H](CN(C)S(=O)(=O)c2cn(C)cn2)[C@H](C)CN([C@@H](C)CO)C3=O)cc1 | inactive
C[C@@H]1CN([C@@H](C)CO)C(=O)c2c(c3ccccc3n2C)-c2ccccc2CO[C@H]1CN(C)Cc1ccc2c(c1)OCCN2C | active
C[C@H]1CN([C@@H](C)CO)C(=O)Cc2cc(NC(=O)CCCCCC(=O)Nc3ccccc3N)ccc2O[C@H]1CN(C)Cc1ccc(Cl)c(Cl)c1 | inactive
C[C@@H]1CCCCO[C@@H](CN(C)C(=O)Nc2cccc3ccccc23)[C@H](C)CN([C@@H](C)CO)C(=O)c2cc(NS(=O)(=O)c3ccccc3)ccc2O1 | inactive
C[C@@H]1CN([C@H](C)CO)C(=O)c2cc(NS(=O)(=O)c3cn(C)cn3)ccc2O[C@H]1CN(C)Cc1ccc(C(=O)O)cc1 | inactive
COc1ccc2c3c(n(c2c1)C)[C@H](CO)N(C[C@]13CN(Cc2ccncc2)C1)C(=O)CN1CCOCC1 | inactive
O=c1[nH]c(=O)c2ccccc2[nH]1 | inactive
Cn1c(=O)cnn(CCCCN2CCN(c3ncccn3)CC2)c1=O | inactive
COc1ccc(NC(=O)N(C)C[C@@H]2Oc3ncc(C#C[C@@H](C)O)cc3C(=O)N([C@@H](C)CO)C[C@@H]2C)cc1 | inactive
COc1ccc(NC(=O)Nc2ccc3c(c2)C(=O)N([C@@H](C)CO)C[C@H](C)[C@@H](CN(C)Cc2ccc(-c4ccccc4)cc2)O3)cc1 | inactive
COc1ccccc1CN(C)C[C@H]1OCc2ccccc2-c2c(n(C)c3ccccc23)C(=O)N([C@H](C)CO)C[C@@H]1C | active
CC[n+]1oc(-c2ccccc2)cc1C | active
S=C(Nc1ccccc1)Nc1ccc2c(c1)oc1ccccc12 | inactive
C=CC(=O)Nc1cccc(Nc2nc(Nc3ccc(NC4CN(CCF)C4)cc3OC)ncc2C(F)(F)F)c1 | active
COc1ccc2c3c([nH]c2c1)[C@H](CO)N(C[C@]13CCN(CC1)C(=O)Nc1ccc2c(c1)OCO2)C(=O)Nc1ccc(cc1)F | inactive
COCC(=O)Nc1ccc2c(c1)C(=O)N(C)C[C@@H](OC)[C@@H](C)CN(C(=O)c1ccccc1F)[C@@H](C)CO2 | inactive
C[C@H](CO)N1C[C@H](C)[C@H](CN(C)Cc2ccccc2)Oc2c(NC(=O)Nc3ccc(C(F)(F)F)cc3)cccc2C1=O | inactive
C[C@@H]1CCCCO[C@@H](CN(C)C(=O)NC2CCCCC2)[C@H](C)CN([C@@H](C)CO)C(=O)c2cc(NC(=O)CCCCCC(=O)Nc3ccccc3N)ccc2O1 | inactive
C[C@H](CO)N1C[C@H](C)[C@@H](CN(C)S(C)(=O)=O)Oc2ccc(NS(=O)(=O)c3ccc(Cl)cc3)cc2CC1=O | inactive

SMILES | cytotoxicity call
Cn1cnc(CCNC(=O)C[C@H]2CC[C@@H]3[C@H](COC[C@H](O)CN3C(=O)Nc3ccc(Cl)cc3)O2)c1 | active
COc1ccccc1O[C@@H](C)C(=O)NN | inactive
C[C@H]1CN([C@@H](C)CO)C(=O)Cc2cc(NC(=O)c3ccncc3)ccc2O[C@H]1CN(C)Cc1ccc(-c2ccccc2)cc1 | active
COc1cccc(S(=O)(=O)N(C)C[C@@H]2Oc3ncc(C#CCC(C)C)cc3C(=O)N([C@@H](C)CO)C[C@@H]2C)c1 | inactive
C[C@H](CO)N1C[C@H](C)[C@H](CN(C)C(=O)Nc2cccc3ccccc23)Oc2ccc(NC(=O)Cc3cn(C)c4ccccc34)cc2C1=O | inactive
CN1C(=O)c2cc(NC(=O)c3ccc(C(F)(F)F)cc3)ccc2OC[C@H]2O[C@H](CC(=O)NC3Cc4ccccc4C3)CC[C@@H]21 | inactive
Cc1ccc(CNc2ccc3c(c2)ncn3C2CCCCC2)cc1 | inactive
COc1ccc2c3c([nH]c2c1)[C@@H](CO)N(C[C@]13CCN(CC1)Cc1cc(on1)-c1ccccc1)C(=O)Nc1ccc(cc1)F | inactive
COCC#Cc1ccc([C@H]2[C@H]3CN(C(=O)CN4CCOCC4)CC(=O)N3[C@H]2CO)cc1 | inactive
C[C@@H]1CN([C@H](C)CO)C(=O)c2cc(NC(=O)NC3CCCCC3)ccc2O[C@@H](C)CCCCO[C@H]1CN(C)S(=O)(=O)c1ccc(F)cc1 | inactive
C[C@@](N)(C(=O)O)c1ccc(-c2nn[nH]n2)cc1 | inactive
C[C@@H]1CCCCO[C@@H](CN(C)C(=O)CCC(F)(F)F)[C@H](C)CN([C@@H](C)CO)C(=O)c2cc(NC(=O)Nc3ccccc3)ccc2O1 | inactive
O=C(C[C@H]1CC[C@@H]2[C@H](COC[C@H](O)CN2C(=O)Nc2ccc(Cl)c(Cl)c2)O1)NCc1ccc(Cl)c(Cl)c1 | active
CN1C(=O)c2cc(NC(=O)c3ccc(C(F)(F)F)cc3)ccc2OC[C@@H]2O[C@@H](CC(=O)NC3Cc4ccccc4C3)CC[C@H]21 | inactive
C[C@H](CO)N1C[C@H](C)[C@H](CN(C)Cc2ccccn2)Oc2ncc(C#Cc3ccc(F)cc3)cc2C1=O | inactive
C[C@@H]1CN([C@@H](C)CO)C(=O)c2cccc(NS(=O)(=O)c3ccc(F)cc3)c2O[C@@H]1CN(C)Cc1ccc(Oc2ccccc2)cc1 | active
C[C@@H]1CN([C@@H](C)CO)C(=O)c2cc(NC(=O)Nc3ccccc3)ccc2O[C@@H](C)CCCCO[C@H]1CN(C)C(=O)Cc1ccccc1 | inactive
O=C1C(=O)N(C[C@@H](O)COc2cccc3ccccc23)C(=O)C(=O)N1C[C@@H](O)COc1cccc2ccccc12 | inactive
C[C@H]1CN([C@@H](C)CO)C(=O)c2cc(NS(C)(=O)=O)ccc2O[C@H]1CN(C)Cc1ccc(C(=O)Nc2ccccc2N)cc1 | inactive
COc1ccc(NC(=O)Nc2ccc3c(c2)C(=O)N([C@H](C)CO)C[C@@H](C)[C@H](CN(C)Cc2ccc(C(F)(F)F)cc2)O3)cc1 | active
O=C(C[C@@H]1CC[C@@H]2[C@H](COC[C@@H](O)CN2S(=O)(=O)c2cccc(Cl)c2)O1)NCc1ccc2c(c1)OCO2 | inactive
C[C@H]1CCCCO[C@H](CN(C)C(=O)Cc2ccccc2)[C@@H](C)CN([C@@H](C)CO)C(=O)c2cc(NC(=O)C3CCCCC3)ccc2O1 | inactive
